TDP1 cell noCPT: qHTS for Inhibitors of human tyrosyl-DNA phosphodiesterase 1 (TDP1): qHTS in cells in absence of CPT; DT40 Tdp1-/- hTDP1 cells, no CPT, ATP luminescence, 48 h; Potency, µM (doses to about 46.2 µM), hits mostly inhibitors; 15% of 420,000 active; AID 686978, 2013; note: nearly all actives have a fitted effect of over 55% in size
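Compound effects on proliferation are scored in DT40 Tdp1-/-;hTDP1 cells in the absence of CPT. ATP levels (CellTiter-Glo luminescence) are recorded after a ≥48 hr, 37 °C incubation.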
TDP1 cell CPT: DT40-hTDP1 cell growth loss with CPT. 12% of 420,000 active. AID 686979. Potency, µM (top dose mostly 46.2 µM), most hits filed as inhibitors. chicken DT40 Tdp1-/-;hTDP1 cells + 20 nM CPT, ATP luminescence, 48 h; note: nearly all actives have a fitted effect of over 55% in size
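Cell growth measured by CellTiter-Glo luminescence after a minimum 48 h, 37 C compound exposure with 20 nM CPT in Tdp1-knockout DT40 cells stably expressing hTDP1, seeded 400/well; qHTS titration format.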
CtBP-E1A blk: blocks the CtBP interaction with E1A; 0.49% of 340,000 active; activity change, % (concentration not given with the values); AlphaScreen GST-E1A/His-CtBP binding, 1536-well; active compounds read low; in the data active = activity change below about -65%; inconclusive = mostly about -30% to -63%
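In 5 uL wells, 23 nL compound meets equimolar GST-E1A and His-CtBP (5X stock 125 nM each) for 2 h, 37 °C. Beads (5X, 50 ug/mL) then 1 h, 37 °C, dark.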
Six1-Eya2 blk: inhibitors of human Six1/Eya2 interaction. Q15475+O00167. AlphaScreen GST-Six1/His-Eya2 binding, biochemical; active compounds read low. activity change, % (no concentration beside the values). 0.56% of 360,000 active. AID 651725; in the data active = activity change below about -65%; inconclusive = mostly about -30% to -63%
Target sequence (O00167 whole entry, looked up): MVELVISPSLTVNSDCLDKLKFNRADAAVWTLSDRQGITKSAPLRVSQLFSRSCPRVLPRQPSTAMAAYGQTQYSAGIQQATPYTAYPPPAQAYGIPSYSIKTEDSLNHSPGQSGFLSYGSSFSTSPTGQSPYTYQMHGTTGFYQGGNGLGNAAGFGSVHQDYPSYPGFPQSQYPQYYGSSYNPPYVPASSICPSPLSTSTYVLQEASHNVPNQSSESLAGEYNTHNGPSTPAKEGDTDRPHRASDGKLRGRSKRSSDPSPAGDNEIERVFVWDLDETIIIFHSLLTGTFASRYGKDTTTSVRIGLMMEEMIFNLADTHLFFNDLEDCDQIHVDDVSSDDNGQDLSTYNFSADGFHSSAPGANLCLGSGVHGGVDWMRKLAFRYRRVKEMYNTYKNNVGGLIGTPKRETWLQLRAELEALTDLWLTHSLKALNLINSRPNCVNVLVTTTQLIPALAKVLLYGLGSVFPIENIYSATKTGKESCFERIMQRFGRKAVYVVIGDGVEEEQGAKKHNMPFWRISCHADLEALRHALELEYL
Target sequence (Q15475 whole entry, looked up): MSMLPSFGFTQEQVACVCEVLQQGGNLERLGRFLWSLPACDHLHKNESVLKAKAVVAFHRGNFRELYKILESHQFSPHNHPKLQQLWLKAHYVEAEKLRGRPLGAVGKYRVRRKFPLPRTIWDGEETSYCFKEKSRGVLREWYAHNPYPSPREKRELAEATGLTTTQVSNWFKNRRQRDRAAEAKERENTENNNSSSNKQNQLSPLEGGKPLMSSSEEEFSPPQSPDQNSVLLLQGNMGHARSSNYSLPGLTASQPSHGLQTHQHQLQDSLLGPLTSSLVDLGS
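GST-Six1 + His-Eya2 (5X stock: 250/500 nM); Tris pH 8.0, 300 mM NaCl, 0.05% BSA, 0.02% Tween 20; GSH donor/Ni acceptor beads; 1 h 37 °C dark; AlphaScreen readout.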
IL1B secr inh: blocks inflammasome-driven IL-1 beta release; THP-1 LPS/ATP IL-1B secretion, AlphaLISA, 16 h; active compounds read low; activity change, % at 57.5 µM; 4.7% of 360,000 active; AID 743279; in the data active = activity change below about -50%; inconclusive = mostly about -30% to -49%
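Secreted IL-1B measured by AlphaLISA bead assay after 16 h compound exposure of THP-1 cells; compounds (final up to 57.5 uM) added 1 h before LPS (250 ng/mL) and ATP (1.25 mM) stimulation; lower signal means less secretion.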
TDP1 block: TDP1 (human) enzyme inhibition. recombinant TDP1, AlphaScreen DNA substrate cleavage. 0.28% of 350,000 active. Q9NUW8. Potency, µM (titrated, usually from 130 µM), hits mostly inhibitors; note: nearly all actives have a fitted effect of over 40% in size
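Here, a 5' biotin and 3' phosphotyrosine-FITC DNA oligonucleotide reports Tdp1 activity: intact substrate bridges AlphaScreen beads, while cleavage leaves a 3' phosphate and drops signal. All incubations at room temperature.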
Numbers stand for hits. A selection: hits, their analogues and other compounds. The true share with any hit is near 18%. Unless noted, calls come from the whole dose curve; as a rule, active = well fitted curve in the direction sought with a large enough effect; inconclusive = small, poorly fitted or top-dose-only effect, or another doubt; inactive = no such curve, though single readings can be large; an effect the other way counts as inactive or inconclusive.

Screening CCCC[C@H](NC(=O)[C@@H]1CCCN1C(=O)[C@H]1CCCN1C(=O)[C@H](Cc1ccccc1)NC(=O)[C@@H](Cc1c[nH]c2ccccc12)NC(=O)[C@H](C)NC(=O)[C@H](CCCN=C(N)N)NC(=O)OC(C)(C)C)C(N)=O returned TDP1 block inactive.
For O=C(C(=O)N1CCN(c2cccc(Cl)c2)CC1)c1cn(CC(=O)N2CCOCC2)c2ccccc12 the results were TDP1 cell noCPT inactive, TDP1 cell CPT inactive, CtBP-E1A blk inactive, Six1-Eya2 blk inactive, IL1B secr inh inconclusive and TDP1 block inactive.
CCn1cc2nc(SCc3cccc(C(F)(F)F)c3)n(CCc3ccccc3)c(=O)c2n1 was read as TDP1 cell noCPT 13µM, TDP1 cell CPT 23µM and TDP1 block inactive.
`CC(/C=C/c1ccco1)=N/NC(=O)CNc1ccccc1C` gave TDP1 cell noCPT inactive, TDP1 cell CPT inactive, CtBP-E1A blk inactive, Six1-Eya2 blk inactive, IL1B secr inh inactive and TDP1 block inactive.
Screening CCOCCCNC(=O)C(c1ccc(C)cc1)N(Cc1cccs1)C(=O)c1ccc(NC(C)=O)cc1 (stereo not drawn) returned TDP1 cell noCPT 18µM, TDP1 cell CPT 21µM and TDP1 block inactive.
For CCOC(=O)c1c(-c2cc(OC)c(OC)c(OC)c2)csc1NC(=O)c1ccccc1 the results were TDP1 cell noCPT 18µM, TDP1 cell CPT inconclusive, CtBP-E1A blk inactive, Six1-Eya2 blk inactive and IL1B secr inh inactive.
For Cc1[nH][nH]c(=O)c1C(c1ccc(-c2cccc(C(=O)O)c2)o1)c1c(C)[nH][nH]c1=O the results were TDP1 cell noCPT inactive, TDP1 cell CPT inactive, CtBP-E1A blk inactive, Six1-Eya2 blk inactive, IL1B secr inh inactive and TDP1 block 8.9µM.
Screening N#Cc1cc2ccccc2nc1SCC(=O)Nc1ccc(S(=O)(=O)N2CCCC2)cc1 returned TDP1 cell noCPT 18µM, TDP1 cell CPT 21µM, CtBP-E1A blk inactive, Six1-Eya2 blk inactive, IL1B secr inh inactive and TDP1 block inactive.
`CCN1CCN(C(=O)c2cc3c(-c4ccc(Cl)cc4)nn(C)c3s2)CC1` gave TDP1 cell noCPT inconclusive, TDP1 cell CPT inconclusive, CtBP-E1A blk inactive, Six1-Eya2 blk inactive, IL1B secr inh inconclusive and TDP1 block inactive.
Screening Fc1cccc(-n2cc(-c3ccccc3)c3c(=S)nc[nH]c32)c1 returned TDP1 cell noCPT 21µM, TDP1 cell CPT inconclusive, CtBP-E1A blk inactive, Six1-Eya2 blk inactive, IL1B secr inh inactive and TDP1 block inactive.
Cc1[nH]n(-c2ccccc2)c(=S)c1C=Nc1ccc([N+](=O)[O-])cc1 was read as TDP1 cell noCPT 23µM, TDP1 cell CPT 13µM, CtBP-E1A blk inactive, Six1-Eya2 blk inactive, IL1B secr inh inactive and TDP1 block inactive.
For COCCNc1nc2c(c(=O)n(Cc3ccc(OC)cc3)c(=O)n2C)n1C the results were TDP1 cell noCPT inactive, TDP1 cell CPT inactive, CtBP-E1A blk inactive, Six1-Eya2 blk inactive, IL1B secr inh inactive and TDP1 block inactive.
For C#CCOc1ccc2c(C)cc(=O)oc2c1 the results were TDP1 cell noCPT inconclusive, TDP1 cell CPT inactive, CtBP-E1A blk inactive, Six1-Eya2 blk inactive, IL1B secr inh inactive and TDP1 block inactive.
Screening COc1ccc(-c2cc3ncc(-c4ccccc4)c(N)n3n2)cc1 returned TDP1 cell noCPT inconclusive, TDP1 cell CPT inconclusive, CtBP-E1A blk inactive, Six1-Eya2 blk inactive, IL1B secr inh -55 and TDP1 block inactive.
Clc1cccc(CNc2ccn3nc(-c4ccc(OCCN5CCOCC5)cc4)cc3n2)c1 was read as TDP1 cell noCPT 11.6µM, TDP1 cell CPT 8.2µM, CtBP-E1A blk inactive, Six1-Eya2 blk inactive and IL1B secr inh inactive.
Screening CC(C)CCn1nnnc1CN1CCN(C(c2ccccc2)c2ccccc2)CC1 returned TDP1 cell noCPT 18.4µM, TDP1 cell CPT inconclusive, Six1-Eya2 blk inactive, IL1B secr inh inactive and TDP1 block inactive.
For COc1cc(-c2cc(C(=O)NCc3ccco3)c3ccccc3n2)cc(OC)c1OC the results were TDP1 cell noCPT 2.59µM, TDP1 cell CPT inconclusive, CtBP-E1A blk inactive, Six1-Eya2 blk inactive, IL1B secr inh inactive and TDP1 block inactive.

High-throughput results as filed in PubChem BioAssay.
